From article PMC13083723 (Patterns, 2026) come the findings set out here.

About 190 (3.5%) of roughly 5,400 compounds showed an effect of 50% or more. The list comes from a sample in which strong results are over-represented; it also holds similar structures and randomly drawn compounds. Non-standard residues stand in square brackets, D forms with d. Residues, ends and D or L forms follow the SMILES beside them. NMeF = CN[C@@H](Cc1ccccc1)C(=O)O

For the test, the system named is Vero-E6. The test can be described thus: primary screen, phospholipidosis by LipidTOX staining; higher = more effect of the substance. The following applies: 10 µM. An outline of the steps: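 Single-concentration screen at 10 μM, with DMSO 0.1 v/v % and amiodarone 10 μM as controls. Read-out is LipidTOX Red phospholipid staining, which tolerates aldehyde fixation, in Vero-E6 cells.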
In the case of `COc1ccc(C(=O)c2c(C)n(CCN3CCOCC3)c3ccccc23)cc1`, the result_ITMP is 0.58%.
On to `CN(CCCN1c2ccccc2CCc2ccccc21)CC(=O)c1ccc(Cl)cc1`, for which the result_ITMP is on record as 13.8%.
As for `C=C1/C(=C\C=C2/CCC[C@]3(C)[C@@H]([C@H](C)/C=C/[C@@H](O)C4CC4)CC[C@@H]23)C[C@@H](O)C[C@@H]1O`, the result_ITMP is on record as -1.18%.
Regarding `CC(C)COCC(CN(Cc1ccccc1)c1ccccc1)N1CCCC1` (stereo not shown), the result_ITMP came to 66.8%.
With `NC(N)=NCCC[C@@H](N)C(=O)N[C@@H](CCCN=C(N)N)C(=O)N1CCC[C@H]1C(=O)N1C[C@H](O)C[C@H]1C(=O)NCC(=O)N[C@@H](Cc1cccs1)C(=O)N[C@@H](CO)C(=O)N1Cc2ccccc2C[C@@H]1C(=O)N1[C@H](C(=O)N[C@@H](CCCN=C(N)N)C(=O)O)C[C@@H]2CCCC[C@@H]21` the figure was -1.28%; with `O=C(O)COc1nn(Cc2ccccc2)c2ccccc12`, 0%.
As to `CCCC(=O)c1cc(F)ccc1OCC(O)CNC(C)(C)C` (stereo not shown), the result_ITMP was 20.3%.
`CN[C@@H]1C(OC2[C@H](O[C@H]3[C@H](O)[C@@H](O)[C@H](NC(=N)N)[C@@H](O)[C@@H]3NC(=N)N)OC(C)[C@]2(O)CO)OC(CO)C(O)C1O` (stereo partly shown): the result_ITMP was -3.92%.
As for `CC(C)c1cc(C(=O)N2Cc3ccc(CN4CCN(C)CC4)cc3C2)c(O)cc1O`, the result_ITMP is reported as 8.21%.
As to `O=C(O)[C@@H](S)[C@@H](S)C(=O)O`, the result_ITMP came out at -5.93%.
To `c1cc2c(c(N3CCNCC3)c1)OCCO2` belongs -1.86%.
On to `NC(=O)C1CCCc2c1[nH]c1ccc(Cl)cc21` (stereo not shown), for which the result_ITMP is -0.07%.
For `C#Cc1cnc(O)nc1O`, the result_ITMP was -3.59%.
Regarding `COC1/C=C\OC2(C)Oc3c(C)c(O)c4c(O)c(cc([O-])c4c3C2=O)NC(=O)/C(C)=C\C=C/C(C)C(O)C(C)C(O)C(C)C(OC(C)=O)C1C` (stereo not shown), the result_ITMP is on record as -0.32%.
With `CCCCC[C@H](O)/C=C/[C@@H]1[C@H]2C/C(=C/CCCC(=O)[O-])O[C@H]2C[C@H]1O` the figure was 0.37%.
`COCc1nc2c(=O)n(C)c(=O)n(CC(C)C)c2[nH]1`: the result_ITMP was -0.95%.
Regarding `O=C1NCN(c2ccccc2)C12CCN(CCCC(c1ccc(F)cc1)c1ccc(F)cc1)CC2`, the result_ITMP is on record as 1.98%.
On to `CN1CCC[C@@H]1CCO[C@](C)(c1ccccc1)c1ccc(Cl)cc1`, for which the result_ITMP came out at 90.6%.
As for `C[C@H](Cc1ccc(OCC(=O)[O-])cc1)NC[C@H](O)c1cccc(Cl)c1`, the result_ITMP turned out to be -1.85%.
With `O=C(NCCN1CCC2(CC1)C(=O)NCN2c1cccc(F)c1)c1ccc(F)c(F)c1` the figure was 60.1%; with `COc1cc2ncnc(Nc3ccc(Cl)cc3F)c2cc1OC`, -0.91%.
With `CN[C@H](CC(C)C)C(=O)NC1C(=O)N[C@@H](CC(N)=O)C(=O)N[C@H]2C(=O)NC3C(=O)N[C@H](C(=O)N[C@@H](C(=O)O)c4cc(O)cc(O)c4-c4cc3ccc4O)[C@H](O)c3ccc(c(Cl)c3)Oc3cc2cc(c3O[C@@H]2OC(CO)[C@@H](O)[C@H](O)[C@H]2O[C@H]2C[C@](C)(N)[C@H](O)[C@H](C)O2)Oc2ccc(cc2Cl)[C@H]1O` (stereo partly shown) the figure was -7.09%.
With `CC(=O)c1ccc2c(c1)N(CCCN1CCN(CCO)CC1)c1ccccc1S2` the figure was 74.4%.
On to `COc1ccc2cc1Oc1ccc(cc1)C[C@H]1c3cc(c(OC)cc3CCN1C)Oc1c(OC)c(OC)cc3c1[C@H](C2)N(C)CC3`, for which the result_ITMP is on record as 17.4%.
`NC(N)=N/C(N)=N/CCc1ccccc1`: the result_ITMP is listed as -1.11%.
On to `CC1=C(/C=C/C(C)=C/C=C/C(C)=C/C(=O)O)C(C)(C)CCC1` [R4A_0003961_001 / SPE_K71879491], for which the result_ITMP is reported as 4.7%.
As for `COc1cc2ncnc(Nc3ccc(F)c(Cl)c3)c2cc1NC(=O)/C=C/CN1CCCCC1`, the result_ITMP is recorded as 19.4%.
As for `Clc1ccc(Nc2nnc(Cc3ccncc3)c3ccccc23)cc1`, the result_ITMP is reported as -1.32%.
To `CC(COc1ccccc1)N(CCCl)Cc1ccccc1` (stereo not shown) belongs 0.48%; to `C[C@@H](O[C@H]1OCCN(Cc2nn[nH]c2CN(C)C)[C@H]1c1ccc(F)cc1)c1cc(C(F)(F)F)cc(C(F)(F)F)c1`, 71.2%; to `CC1(C)S[C@@H]2[C@H](NC(=O)C(C(=O)[O-])c3ccsc3)C(=O)N2[C@H]1C(=O)[O-]` (stereo partly shown), -2.7%.
With `CSCC[C@H](NC(=O)[C@H](CC(C)C)NC(=O)[C@@H](Cc1c[nH]c2ccccc12)NC(=O)[C@H](Cc1ccccc1)N(C)C(=O)[C@@H](Cc1c[nH]c2ccccc12)NC(=O)[C@@H](N)CCCN=C(N)N)C(N)=O` (H-R[dW][NMeF][dW]LM-NH2) the figure was -1.85%.
Regarding `CN1CCN2c3ccccc3Cc3ccccc3C2C1` (stereo not shown), the result_ITMP is reported as 15.9%.
For `Cc1noc(-c2ccc(-c3ccc(CC(=O)[O-])cc3)cc2)c1NC(=O)O[C@H](C)c1ccccc1`, the result_ITMP is -0.34%.
`C=C[C@]1(C)C[C@@H](OC(=O)CS[C@@H]2C[C@H]3CC[C@@H](C2)N3C)[C@]2(C)[C@H](C)CC[C@]3(CCC(=O)[C@H]32)[C@@H](C)[C@@H]1O`: the result_ITMP is recorded as 12.9%.
In the case of `COCCCC/C(=N\OCCN)c1ccc(C(F)(F)F)cc1`, the result_ITMP is on record as 48.9%.
On to `CN1CCC(=C2c3ccccc3C=Cc3ccccc32)CC1`, for which the result_ITMP was 77.3%.
In the case of `CC(=O)O.CC(=O)O.N.NC1CCCCC1.[Cl][Pt][Cl]`, the result_ITMP is -1.8%.
With `CC(C)c1nc(N(C)S(C)(=O)=O)nc(-c2ccc(F)cc2)c1/C=C/[C@@H](O)C[C@@H](O)CC(=O)[O-]` the figure was -8.19%; with `CN1C2C=C(c3sccc3Br)CC1CC2` (stereo not shown), 6.82%.
For the molecule `Nc1nc2[nH]nnc2c(=O)[nH]1`, the result_ITMP was 1.34%.
For `Cc1c(-c2ccc(O)cc2)n(Cc2ccc(OCCN3CCCCCC3)cc2)c2ccc(O)cc12`, the result_ITMP is 57.2%.
With `Cc1ccc(C(=O)Nc2cccc(C(F)(F)F)c2)cc1Nc1nc(-c2cccnc2)nc2c1cnn2C`, the result_ITMP was -4.6%.
With `C#CC[C@H](c1nc2cc(Cl)ccc2c(=O)n1Nc1ccccc1)N(CCCN)C(=O)c1cccc(Cl)c1F` the figure was 68.4%; with `CN1CCC(=C2c3ccccc3Sc3ccccc32)CC1`, 44.9%; with `Cc1c(C(=O)Nc2ccc(N3C[C@@H](C)O[C@@H](C)C3)nc2)cccc1-c1ccc(OC(F)(F)F)cc1`, -6.29%.
As to `CO[C@@]1(NC(=O)Cc2cccs2)C(=O)N2C(C(=O)[O-])=C(COC(N)=O)CS[C@@H]21`, the result_ITMP is -2.27%.
Take `c1ccc(CN(CC2=NCCN2)c2ccccc2)cc1`: the result_ITMP is given as 16.9%.
Turning to `CN1CCCCC1CCN1c2ccccc2Sc2ccc(S(C)=O)cc21` (stereo not shown), the result_ITMP stood at -0.95%.
Regarding `C[C@@H]1C[C@H]2[C@@H]3CCC4=CC(=O)C=C[C@]4(C)[C@@]3(Cl)[C@@H](O)C[C@]2(C)[C@@]1(O)C(=O)CCl`, the result_ITMP is 0.3%.
Consider `Nc1ncnc2c1c(-c1cccc(OCc3ccccc3)c1)cn2C1CC(CN2CCCC2)C1` (stereo in doubt), for which the result_ITMP was found to be 41.5%.
As for `CSc1ccc2c(c1)C(N1CCN(C)CC1)Cc1ccccc1S2` (stereo not shown), the result_ITMP worked out at 79.9%.
On to `Nc1ncccc1-c1nc2ccc(-c3ccccc3)nc2n1-c1ccc(C2(N)CCC2)cc1`, for which the result_ITMP is listed as 91.9%.
On to `CNCc1ccc(C)c(NC(=O)c2ccc(Nc3nc(-c4ccccc4)c4ccccc4n3)cc2)c1`, for which the result_ITMP worked out at 67.4%.
As for `O=C(CCCN1CCC(O)(c2ccc(Cl)cc2)CC1)c1ccc(F)cc1`, the result_ITMP is on record as 3.22%.
With `CC(C)(C)C(=O)OCOC(=O)C1N2C(=O)CC2S(=O)(=O)C1(C)C` (stereo not shown) the figure was 3.85%.
For `CCCC[C@H](NC(C)=O)C(=O)N[C@H]1CC(=O)NCCCC[C@@H](C(=O)O)NC(=O)[C@H](Cc2c[nH]c3ccccc23)NC(=O)[C@H](CCCNC(=N)N)NC(=O)[C@@H](Cc2ccccc2)NC(=O)[C@H](Cc2cnc[nH]2)NC1=O`, the result_ITMP is -3.41%.
Turning to `COc1cc(N2CCC(N(C)C)CC2)ccc1Nc1ncc(Cl)c(Nc2ccccc2P(C)(C)=O)n1`, the result_ITMP stood at 51.8%.
To `CCOC(=O)c1ccc(OCCC2CCN(c3ccc(C)nn3)CC2)cc1` belongs -2.25%.
Consider `NC1(c2ccc(-c3nc4ccn5c(=O)[nH]nc5c4cc3-c3ccccc3)cc2)CCC1`, for which the result_ITMP was 87.1%.
For `Nc1ncnc2c1ncn2C1O[C@H](COP(=O)(O)OP(=O)([O-])OP(=O)([O-])O)[C@@H](O)[C@H]1O` (stereo partly shown), the result_ITMP is on record as 6.44%.
To `CC1(C)S[C@@H]2[C@H](NC(=O)COc3ccccc3)C(=O)N2[C@H]1C(=O)[O-]` belongs -2.47%; to `C[C@H]1[C@H](C)CC[C@]2(C(=O)O)CC[C@]3(C)C(=CC[C@@H]4[C@@]5(C)CC[C@H](O)C(C)(C)[C@@H]5CC[C@]43C)[C@H]12`, -0.84%.
To `CCCCCCCCCCCCCC(=O)[O-].CCCCCCCCCCCCCC(=O)[O-].NC1CCCCC1N.[Pt+2]` belongs 0.26%.
`Cc1cc(Nc2ncnc3ccc(-c4ccc(CNCCS(C)(=O)=O)o4)cc23)ccc1Oc1ccn2ncnc2c1`: the result_ITMP is listed as 48.5%.
With `O=C(O)CCCCN(CCc1ccccc1OCc1ccc(CCc2ccccc2)cc1)Cc1ccc(C(=O)O)cc1` the figure was 0.2%.
For `CCN(CC)CCCN(c1ccccc1)C1Cc2ccccc2C1`, the result_ITMP was 51.9%.
Turning to `CC(C)NC[C@@H](O)COc1cccc2ccccc12` [R4A_0000150_002 / SPE_K13994703], the result_ITMP came to 20.2%.
To `CCNC(=O)c1noc(-c2cc(C(C)C)c(O)cc2O)c1-c1ccc(CN2CCOCC2)cc1` belongs -0.23%; to `O=C([O-])CCCCCCCCC(=O)[O-]`, -5.98%.
For `O=C(CCn1cnc2c(O)ncnc21)Nc1ccc(C(=O)O)cc1`, the result_ITMP was -5.54%.
In the case of `CCCCCCCC/C=C\CCCCCCCC(=O)N[C@@H](CO)Cc1ccc(O)cc1`, the result_ITMP is on record as -1.63%.
Turning to `COc1ccc(CCN(C)CCCOc2ccc(S(=O)(=O)c3c(C(C)C)c4ccccc4n3C)cc2)cc1OC`, the result_ITMP was 84.7%.
As to `Nc1nc(S)c2nc[nH]c2n1`, the result_ITMP is listed as 26.6%.
With `O=C(Nc1ccccc1)Nc1ccc(-c2ccc(C(=O)[C@@H]3CCC[C@H]3C(=O)O)cc2)cc1` [R4A_0000400_001 / SPE_K28861668], the result_ITMP is given as -3.95%.
As to `COc1cc(OC2CCN(C)CC2)ccc1Nc1ncc2c(n1)n(C1CCCC1)c(=O)n2C`, the result_ITMP is given as 37.2%.
As to `COc1cc(C(=O)N2CCC(N3CCN(C)CC3)CC2)ccc1Nc1ncc2c(n1)N(C)c1ccccc1C(=O)N2C`, the result_ITMP is recorded as 37.9%.
To `C[C@@H](O[C@H]1OCCN(Cc2nn(P(=O)(O)O)c(=O)[nH]2)[C@H]1c1ccc(F)cc1)c1cc(C(F)(F)F)cc(C(F)(F)F)c1` belongs 6.28%.
As to `NC(=O)c1cc[n+](CC2=C(C(=O)[O-])N3C(=O)[C@@H](NC(=O)[C@@H](c4ccccc4)S(=O)(=O)[O-])[C@H]3SC2)cc1`, the result_ITMP is on record as 4.59%.
